From PubChem BioAssay (NCI)
This is part of a sample that, as a whole, favours compounds with a hit. Of some 79,000 tested, about 15% had one in any assay. A number with no mark means an inactive call. Activity calls are given as the source filed them. No stated cut-off is given here; in the data, active means growth inhibition above about 70%; inactive means the rest.

Assays:
[1] = NCI Yeast Anticancer Drug Screen. Data for the rad50 strain (AID 155);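 further: 0% = growth of vehicle-only cultures of the same strain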; settings: S. cerevisiae rad50 strain growth inhibition, stronger effect = higher value; at 50.0 µM unless noted
Method in brief: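 Genetically altered yeast (DNA repair pathway); compound treatment; growth inhibition vs vehicle ctrl.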

[2] = NCI Yeast Anticancer Drug Screen. Data for the mec2-1 strain (AID 157); settings: S. cerevisiae mec2-1 strain, stronger effect = higher value; at 50.0 µM unless noted
Method in brief: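 Yeast mec2-1 mutant treated with compound. Readout: growth inhibition vs vehicle controls.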

[3] = NCI Yeast Anticancer Drug Screen. Data for the sgs1 mgt1 strain (AID 161);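 further: 0% = growth of cultures given vehicle only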; settings: S. cerevisiae sgs1 mgt1 strain, stronger effect = higher value; at 50.0 µM unless noted
Method in brief: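 Genetically altered yeast, compound exposure, growth inhibition relative to vehicle.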

[4] = NCI Yeast Anticancer Drug Screen. Data for the cln2 rad14 strain (AID 165);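 further: 0% = growth equal to vehicle treated cultures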; settings: S. cerevisiae cln2 rad14 strain, stronger effect = higher value; at 50.0 µM unless noted
Method in brief: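 cln2 rad14 yeast strain; compound exposure; growth inhibition read vs vehicle controls.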

[5] = NCI Yeast Anticancer Drug Screen. Data for the bub3 strain (AID 167); settings: S. cerevisiae bub3 mutant strain, stronger effect = higher value; at 50.0 µM unless noted
Method in brief: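 Yeast carrying a defined mutation is treated with each compound, and growth is compared with that of vehicle-exposed cells to give inhibition.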

[6] = NCI Yeast Anticancer Drug Screen. Data for the mlh1 rad18 strain (AID 175); settings: S. cerevisiae mlh1 rad18 strain growth inhibition, stronger effect = higher value; at 50.0 µM unless noted
Method in brief: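 Yeast w/ defined DNA-repair lesions; compound exposure; growth vs vehicle controls → % inhibition.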

SMILES	growth inhibition [1]	growth inhibition [2]	growth inhibition [3]	growth inhibition [4]	growth inhibition [5]	growth inhibition [6]
CCCC1OC(c2cc3c(cc2Br)OCO3)OCC1CC (configuration not stated)	-4.5%	-8.9%	9.25%	3.1%	23.1%	-4.7%
CCOC(C)(Cc1ccccc1[N+](=O)[O-])OCC	11.4%	4.3%	-4.05%	2.5%	-3.6%	18.5%
CCOC(=N)C1(O)CCCCC1	-9.05%	-6.75%	-13.4%	-5.1%	-3.8%	23.6%
CN1CC2=C(NC(=S)NC2c2ccc(Cl)cc2)/C(=C/c2ccc(Cl)cc2)C1 (configuration not stated)	-7.95%	4.45%	7.45%	14.4%	29.2%	4.15%
Cc1ccc(NCC2CC/C(=C\c3ccc(Cl)cc3)C2=O)cc1 (configuration not stated)	-43.8%	-22.8%	-33.4%	-50.5%	-10.2%	-32.3%
O=c1[nH]nc(Cc2ccccc2)n1C1CCCC1	-1.55%	-5.3%	-12.6%	-17.8%	-9.6%	-1.05%
Nc1nc(-c2ccc(Cl)cc2)cc(-c2cc(-c3ccc(Cl)cc3)nc(N)n2)n1	6.7%	-12.9%	-8.15%	-16%	-11.2%	25.4%
CC(C)(C)c1cc(-n2nc3ccccc3[n+]2[O-])c(O)c(C(C)(C)C)c1	4.35%	12.8%	20.1%	18.6%	-0.6%	33.6%
CC1(C)C2CC(C(=O)O)C1C2 (configuration not stated)	2.75%	5.8%	2.05%	3.8%	-10.8%	-19.1%
NNC(=O)C(c1ccccc1)c1ccccc1	6.4%	-8.95%	-18.8%	3%	-28.9%	-0.25%
Brc1ccccc1C#Cc1ccccc1Br	0.7%	-4.6%	16.3%	-1.25%	10.1%	19.1%
Cc1ccc(NC(=O)CC/C(CC(=O)C(C)(C)C)=N/NC(=O)c2cc3ccccc3cc2O)cc1C	27.9%	21.1%	0.35%	-0.35%	28.4%	14.8%
Nc1ccc(Cc2cc([N+](=O)[O-])cc([N+](=O)[O-])c2)cc1	3.15%	-1.75%	11.4%	-42%	15.3%	-29.8%
CNC(CCCCC1CCCCC1)C(=O)O (configuration not stated)	8.2%	3.4%	12.1%	-10.8%	-8.2%	-0.2%
O=[N+]([O-])c1cccnc1S(=O)(=O)c1ccccc1	36.9%	5.7%	12.2%	4.75%	6.2%	-0.15%
CCOC(=O)O/C(C)=C\c1ccc(Cl)cc1	2.45%	-2.65%	-12.4%	-50.4%	-34.9%	7.05%
CCC1(C)OCCO1	0.5%	-13.5%	-12.1%	-29.9%	1.05%	2.2%
C#CCOc1ccc(C)cc1	-0.55%	5.35%	-7.05%	9.25%	2.55%	-10.1%
Nc1c(Br)cc(Br)cc1C(=O)O	23.9%	-14.1%	42.2%	17.1%	-6.95%	5.7%
CC12CC(=O)OC1(C)C1CCC2C1 (configuration not stated)	9.25%	10.3%	-5.25%	-10.7%	-10.2%	9.05%
C/C(=N/NC(N)=S)c1c(C)[nH]c2ccccc12	3.1%	10.2%	-7.7%	-78.8%	-45%	0.95%

SMILES	growth inhibition [1]	growth inhibition [2]	growth inhibition [3]	growth inhibition [4]	growth inhibition [5]	growth inhibition [6]
C=CCOC(=O)c1ccc(C(C)C)cc1	25.1%	12%	9.5%	7.6%	8%	35.6%
CN(Cc1cc(Br)cc(Br)c1O)Cc1c(O)ccc2ccccc12	98.8% (active)	98.8% (active)	98.8% (active)	97.3% (active)	98.2% (active)	98.8% (active)
Clc1cccc(/C=N\N=C\c2cccc(Cl)c2)c1	-4.6%	-7.75%	6.3%	-8.75%	-1.95%	5.45%
Cc1cccc(OC(=O)NC2CCCCC2)c1	3.5%	-4.25%	-13.2%	-72.3%	6.5%	-13.3%
CC(c1cccc(O)c1)N(C)C (configuration not stated)	5.9%	-2.2%	0.7%	-10.4%	1.25%	-3.85%
CCCCNC(=S)NNC(=O)c1ccncc1	-0.35%	3.65%	-0.55%	5.5%	10.7%	3.45%
Cc1nnc(N)nc1C	33%	9.5%	-10.1%	-0.8%	-1.3%	13.6%
CC(=O)CC(=O)ON(C)C(=O)Cc1ccccc1	29.6%	15.2%	-2.75%	-4.4%	-6.1%	-8.35%
CO/C(=N\N=C\c1ccc(C(F)(F)F)cc1)c1ccncc1	54.5%	18.9%	35.3%	22.4%	30.9%	15.3%
COc1ccc2c(c1)c(C)cc[n+]2C	-3.3%	8.5%	-5.9%	-9.65%	-3.05%	-19.3%
CCOC(=O)CSc1nc(-c2ccccc2)c(C#N)c(=O)[nH]1	3.05%	1.2%	-5.4%	13.2%	2.6%	-61%
C=CCNc1nc(Cl)nc2c1cnn2C	13.3%	-3%	-2.95%	-21.3%	8.55%	-5.15%
Cc1ccc(N=C2S/C(=C3/CCC=C3N3CCOCC3)N(c3ccc(Cl)cc3)C2=Nc2ccc(C)cc2)cc1	-8.9%	-13.4%	-14.9%	-14.6%	-22.4%	-28%
CCOC(=O)/C(Cc1ccc2ccccc2n1)=N/O	-6.35%	-26.2%	0.9%	-16.8%	13.7%	6.25%
CCCc1ccc(C)c(CCC)c1O	-5.95%	-10.9%	-5.1%	-17.3%	-4.05%	4%
Nc1nc(=S)[nH]c(=S)[nH]1	22.9%	19.4%	10.9%	2.7%	17.2%	-4.45%
CCOC(=O)/C(=N/Nc1ccc(Cl)cc1)N1C(=S)C=C(C)NN(C)C1=S	-6.35%	-13.4%	-22.1%	-6.4%	-4.8%	8.15%
CCC1=C(c2ccc(OC)cc2)CC[C@@]2(CCNC2=O)[C@@H]1C	4.8%	-0.2%	-5.45%	14.3%	3.8%	8.8%
C[C@@]1(O)C2CC3CC1(c1ccccc1)CC(/C3=N/O)/C2=N\O (some centres not stated)	-14.3%	-17.6%	-1.8%	26.2%	-16.7%	8.3%
COc1cc(C(=O)NO)ccc1O	-0.15%	-12.6%	-15.1%	-1.95%	-6%	-1.4%
CC(C)NC(=O)OCc1c(COC(=O)NC(C)C)c(-c2ccc(F)cc2F)n2c1CCC2	12%	4%	10%	8.6%	-13.6%	-12.7%
